Compound activity from PubChem BioAssay.
CtBP-E1A blk = inhibitors of CtBP/E1A interaction; AlphaScreen GST-E1A/His-CtBP binding, 1536-well; active compounds read low; activity change, % (concentration not given with the values); hit rate 0.49% among 340,000; AID 651724; in the data active = activity change below about -65%; inconclusive = mostly about -30% to -63%
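Homogeneous bead-based format: GST-tagged E1A captured on glutathione donor beads, His-tagged CtBP on nickel acceptor beads; compounds precede bead addition by 2 h at 37 °C.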
HP1b binding inh = inhibitors of HP1-beta chromodomain binding to methylated histone tails; P83916; AlphaScreen HP1-beta / biotin-H3K9me3 peptide binding; Potency, µM (top dose mostly 114 µM), hits mostly inhibitors; hit rate 0.56% among 390,000; note: nearly all actives have a fitted effect of over 70% in size
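HP1-beta protein (50 nM final) preincubated 30 min at room temperature with biotinylated H3(1-18)K9me3 peptide (50 nM) in PBS pH 7.4, 0.01% Tween-20, then compound added for 30 min. AlphaScreen streptavidin donor/nickel chelate acceptor beads (10 ug/mL final), 30 min dark, luminescence read.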
Six1-Eya2 blk = inhibitors of human Six1/Eya2 interaction; Q15475+O00167; AlphaScreen GST-Six1/His-Eya2 binding, biochemical; active compounds read low; activity change, % (no concentration beside the values); hit rate 0.56% among 360,000; in the data active = activity change below about -65%; inconclusive = mostly about -30% to -63%
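Six1/Eya2 binding was read as AlphaScreen signal after compounds were pinned into GST-Six1 plus His-tagged Eya2 (5X stock 250/500 nM) in pH 8.0 Tris/NaCl/TCEP buffer, beads added, then incubated 1 h, 37 C, dark.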
G9a block = blocks human histone lysine methyltransferase G9a. hit rate 8.8% among 350,000. Potency, µM (series often up to 102 µM), actives largely listed as inhibitors. G9a H3K9 monomethylation, AlphaScreen, 2 h. Q96KQ7; note: nearly all actives have a fitted effect of over 75% in size
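Signal arises when biotinylated H3K9 peptide, once monomethylated, bridges streptavidin donor and antibody-captured acceptor beads. Enzyme at 20 nM was preincubated 15 min with test compounds; peptide 500 nM and SAM 20 uM then reacted for 2 h.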
JMJD2A Tudor inh = JMJD2A Tudor domain (human) inhibition. AID 504339. Potency, µM (titrated, usually from 114 µM), hits mostly inhibitors. hit rate 4.4% among 390,000. O75164. AlphaScreen JMJD2A-Tudor / H3K4me3 peptide binding; note: nearly all actives have a fitted effect of over 50% in size
Target sequence (O75164 whole entry, looked up, the tested form may be a part): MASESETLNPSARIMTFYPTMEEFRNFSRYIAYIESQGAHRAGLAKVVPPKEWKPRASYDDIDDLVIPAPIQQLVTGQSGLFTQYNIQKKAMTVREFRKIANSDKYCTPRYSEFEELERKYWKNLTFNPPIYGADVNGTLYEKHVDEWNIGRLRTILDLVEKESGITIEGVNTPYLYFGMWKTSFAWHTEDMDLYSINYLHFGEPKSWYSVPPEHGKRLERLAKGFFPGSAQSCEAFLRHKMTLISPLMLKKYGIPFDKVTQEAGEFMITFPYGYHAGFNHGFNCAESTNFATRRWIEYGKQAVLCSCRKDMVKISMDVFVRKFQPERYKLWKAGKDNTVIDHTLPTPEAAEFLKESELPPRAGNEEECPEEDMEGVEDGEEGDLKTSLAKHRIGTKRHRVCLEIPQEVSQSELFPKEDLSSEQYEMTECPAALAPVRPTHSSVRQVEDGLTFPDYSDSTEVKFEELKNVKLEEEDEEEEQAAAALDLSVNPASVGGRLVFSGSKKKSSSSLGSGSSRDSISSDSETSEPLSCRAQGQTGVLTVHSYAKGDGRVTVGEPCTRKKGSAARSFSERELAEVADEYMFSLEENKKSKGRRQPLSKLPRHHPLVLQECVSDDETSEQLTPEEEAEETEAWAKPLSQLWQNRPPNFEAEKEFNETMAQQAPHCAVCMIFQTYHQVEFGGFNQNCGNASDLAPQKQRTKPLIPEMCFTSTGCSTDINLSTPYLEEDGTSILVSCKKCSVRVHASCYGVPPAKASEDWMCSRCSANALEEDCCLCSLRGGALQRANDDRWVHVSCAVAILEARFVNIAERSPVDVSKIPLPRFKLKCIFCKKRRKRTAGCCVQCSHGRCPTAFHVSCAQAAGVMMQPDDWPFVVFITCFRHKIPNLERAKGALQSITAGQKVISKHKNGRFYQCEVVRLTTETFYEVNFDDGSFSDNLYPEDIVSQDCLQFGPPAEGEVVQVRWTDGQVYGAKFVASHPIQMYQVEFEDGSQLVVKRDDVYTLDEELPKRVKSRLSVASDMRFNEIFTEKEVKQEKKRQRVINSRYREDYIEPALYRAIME
BAZ2B block = BAZ2B (human) inhibition. AlphaScreen BAZ2B-H3K14Ac peptide displacement. Potency, µM (series often up to 114 µM), most hits filed as inhibitors. hit rate 4.4% among 360,000; note: nearly all actives have a fitted effect of over 60% in size
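Multi-concentration screen (max 110 uM) measuring displacement of acetylated histone H3 peptide from BAZ2B by AlphaScreen, using 50 nM protein, 50 nM peptide and 10 ug/mL streptavidin donor plus Ni-chelate acceptor beads.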
Each line names hits and unclear results; the compound was inactive in the other large screens; ! = not active in a repeat. Compounds with a hit are over-represented: about 10% of the library has one in this group of screens. Unless noted, calls come from the whole dose curve; as a rule, active = well fitted inhibition curve with a large enough effect; inconclusive = small, poorly fitted or top-dose-only effect; inactive = no such curve, though single readings can be large or run the other way.

Cc1ccccc1C(C(=O)NC1CCCCC1)N(C(=O)c1ccccn1)c1cccnc1 (stereo not given)	none (no result: G9a block)
CCOC(=O)c1c(CSc2cccs2)n(C)c2cc(Br)c(O)c(CN(C)C)c12	HP1b binding inh inconclusive, JMJD2A Tudor inh 63.1µM, BAZ2B block 39.8µM (no result: G9a block)
CC1CCCN(C2=C(Cl)C(=O)N(c3cccc(Cl)c3)C2=O)C1 (stereo not given)	none
CCN1CCN(S(=O)(=O)c2ccc(Cl)c(C(=O)N(C)Cc3cccc(Cl)c3Cl)c2)CC1	none
O=C(O)c1cccc(N2C(=O)C=CC2=O)c1	Six1-Eya2 blk inconclusive (no result: HP1b binding inh, G9a block, JMJD2A Tudor inh, BAZ2B block)
IC(I)I	G9a block 14µM (no result: CtBP-E1A blk, HP1b binding inh, Six1-Eya2 blk, JMJD2A Tudor inh, BAZ2B block)
COc1cccc(C(Nc2ccccn2)c2c(NC(=O)c3ccco3)sc(C)c2C)c1 (stereo not given)	JMJD2A Tudor inh inconclusive, BAZ2B block inconclusive
Cc1ccccc1CN1CCC(n2nccc2NC(=O)CCCc2ccccc2)CC1	none (no result: CtBP-E1A blk)
CCC(=O)Nc1nc(CC(=O)Nc2ccccc2OC)cs1	none
Cc1ccc(N2C(=O)CC(Sc3nc4ccccc4o3)C2=O)cc1Cl (stereo not given)	G9a block 11µM, JMJD2A Tudor inh inconclusive
O=[N+]([O-])c1nn(-c2ccc3c(c2)OCCO3)n(O)c1=NCc1ccc(F)cc1	HP1b binding inh inconclusive, Six1-Eya2 blk inconclusive, G9a block inconclusive, JMJD2A Tudor inh 35µM, BAZ2B block 35µM
N#Cc1ccc(OCC(=O)Nc2cc(S(=O)(=O)N3CCOCC3)ccc2N2CCCC2)cc1	none (no result: G9a block, BAZ2B block)
Cc1cc(C)nc(NC2=NCC(=O)N2c2ccc(F)c(Cl)c2)n1	JMJD2A Tudor inh inconclusive
CCOC(=O)C1=C(N)Oc2ccc3ccccc3c2C1c1ccc(O)cc1 (stereo not given)	G9a block inconclusive, BAZ2B block inconclusive
Cn1cc(Cl)c(C(=O)NNC(=S)NCc2ccco2)n1	G9a block 40µM (no result: CtBP-E1A blk)
Cc1[nH]c2ccc(OCc3ccccc3)cc2c1CCN1C(=O)OC(C)(C)C1(C)O (stereo not given)	G9a block 79.4µM, JMJD2A Tudor inh inconclusive, BAZ2B block inconclusive
Cc1ccc(-c2nn(-c3ccccc3)cc2CN(Cc2ccccc2)C(=O)c2ccco2)o1	Six1-Eya2 blk inconclusive, G9a block 32µM, JMJD2A Tudor inh 56µM, BAZ2B block 32µM
Nn1cnnc1N/N=C/c1ccc(Cl)cc1Cl	BAZ2B block inconclusive
COC(=O)c1cc(C(=O)NCC2CCCCC2)cc([N+](=O)[O-])c1	none
Cc1ccccc1Nc1c(-c2ccccn2)nc2ccccn12	Six1-Eya2 blk -90.9, G9a block 39.8µM, JMJD2A Tudor inh 50.1µM, BAZ2B block 10µM (no result: CtBP-E1A blk)
Cc1ccccc1NC(=S)Nc1ccc2[nH]c(=O)[nH]c2c1	G9a block 50µM
Cc1cc(NC(=O)CCC(=O)N(CC(=O)NC2CCCC2)Cc2ccc(F)cc2)no1	none
COc1ccc(CCN2CC(C(=O)OCc3ccccc3Cl)CC2=O)cc1OC (stereo not given)	none (no result: G9a block, BAZ2B block)
COc1ccc(N2CCN(Cc3csc(C)c3-c3ccc(C)cc3)CC2)cc1	CtBP-E1A blk inconclusive, HP1b binding inh 35µM, Six1-Eya2 blk inconclusive, G9a block 11µM, JMJD2A Tudor inh 13µM, BAZ2B block 28µM
Cc1nnc(N2C(=O)C(O)=C(C(=O)c3ccco3)C2c2cccc([N+](=O)[O-])c2)s1 (stereo not given)	none
S=C(Nc1ccc2cn[nH]c2c1)Nc1ccc(Cl)cc1Cl	G9a block 28µM, JMJD2A Tudor inh inconclusive, BAZ2B block inconclusive (no result: CtBP-E1A blk)
O=C(N/N=C/c1ccc(F)cc1)c1cc(-c2ccccn2)nc2ccccc12	none
CCNC(=O)CC1C(=O)N(c2ccc(F)cc2)C(=O)N1CCOC (stereo not given)	none (no result: CtBP-E1A blk, Six1-Eya2 blk)
Cc1ccc(NC(=O)COC(=O)C2CC3C=CC2C3)cc1S(=O)(=O)N1CCCCC1 (stereo not given)	JMJD2A Tudor inh 56.2µM
O=C(O)c1c2c(nc3ccc(S(=O)(=O)N4CCC(C(=O)NCc5ccccc5)CC4)cc13)CCCC2	Six1-Eya2 blk -73 (no result: HP1b binding inh, G9a block, JMJD2A Tudor inh, BAZ2B block)
CC1(C)CC(Nc2ccc(Nc3ccccc3)cc2)CC(C)(C)N1	HP1b binding inh inconclusive, Six1-Eya2 blk inconclusive, G9a block inconclusive, JMJD2A Tudor inh 45µM, BAZ2B block 35µM (no result: CtBP-E1A blk)
CC(C)CCN1CCC[C@]2(N[C@H](c3ccccc3)[C@@H]3C(=O)N(Cc4ccccc4)C(=O)[C@@H]32)C1=O	none (no result: HP1b binding inh, G9a block, JMJD2A Tudor inh, BAZ2B block)
CC1C2(C)OC(=N)C(C#N)(C(C)O2)C1(C#N)C#N (stereo not given)	G9a block 71µM
Cc1ccc(N2CC(C(=O)NCCS(=O)(=O)N3CCN(c4ccccc4F)CC3)CC2=O)cc1 (stereo not given)	JMJD2A Tudor inh 16µM!
Cc1[nH]c(=S)c(C#N)c(C)c1Cc1ccccc1	G9a block inconclusive, JMJD2A Tudor inh inconclusive
COc1ccc(/C(O)=C2\C(=O)C(=O)N(CCN(C)C)C2c2cc(OC)c(OC)c(OC)c2)c(C)c1 (stereo not given)	G9a block inconclusive, BAZ2B block 79µM
COc1ccc(Cl)cc1NC(=O)c1ocnc1C	G9a block 50µM
COc1ccc(CC(=O)OCC(=O)Nc2cc(S(=O)(=O)N3CCOCC3)ccc2N2CCCC2)cc1	G9a block 39.8µM
O=c1cc(-c2cccc(F)c2)[nH]c2cc(Cl)ccc12	none (no result: CtBP-E1A blk, HP1b binding inh, Six1-Eya2 blk, JMJD2A Tudor inh, BAZ2B block)
O=C(O)c1cc(NCc2cc(O)ccc2O)ccc1O	HP1b binding inh inconclusive, G9a block 3.55µM, JMJD2A Tudor inh 25.1µM (no result: CtBP-E1A blk, Six1-Eya2 blk, BAZ2B block)
CCOc1ccccc1N1CCN(Cc2ccc(Br)s2)CC1	HP1b binding inh inconclusive, G9a block inconclusive, JMJD2A Tudor inh 3.16µM, BAZ2B block inconclusive
O=C(O)c1ccccc1C(=O)Nc1ccc(Oc2ccccc2)cc1	none (no result: G9a block)
Cc1[nH]c2c(ccc3cccnc32)c1C	HP1b binding inh inconclusive, JMJD2A Tudor inh 45µM, BAZ2B block 35µM
COc1ccc(C(=O)OCC(=O)c2ccc(CNC(C)=O)s2)cc1	G9a block 10µM
COc1ccc(OC)c(C2C(C(C)=O)=C(O)C(=O)N2CCC(=O)O)c1 (stereo not given)	G9a block inconclusive, JMJD2A Tudor inh inconclusive, BAZ2B block 50µM
CCn1c(=O)c([N+](=O)[O-])c(N2CCN(Cc3ccc4c(c3)OCO4)CC2)c2ccccc21	HP1b binding inh inconclusive, G9a block 31.6µM, JMJD2A Tudor inh inconclusive, BAZ2B block inconclusive
CCS(=O)(=O)Nc1c(C(=O)OC)[nH]c2ccccc12	none
Cc1ccc(N2C(S)=C(C#N)C(=O)NC2c2ccco2)cc1 (stereo not given)	G9a block 28µM
CC(C)Cn1cnc2c1c(=O)n(CC(=O)Nc1ccc3c(c1)OCO3)c(=O)n2Cc1ccccc1	none
Cc1cc2cc3c(cc2nc1SCC(=O)O)OCCO3	none
C[n+]1cccc2cccc([O-])c21	JMJD2A Tudor inh inconclusive, BAZ2B block 56.2µM (no result: CtBP-E1A blk, G9a block)
COC(=O)/C(=C\C(=O)c1ccccc1)Nc1ccc(OC)cc1	HP1b binding inh inconclusive, G9a block 14µM, JMJD2A Tudor inh 35µM, BAZ2B block 40µM
Cc1ccccc1C(=O)NC(CC(C)C)C(=O)NN1C(=O)c2ccccc2C1=O (stereo not given)	none
OCCN1CCN(C(=S)c2ccc(Cl)c(Cl)c2)CC1	HP1b binding inh inconclusive, Six1-Eya2 blk inconclusive, G9a block 2µM, JMJD2A Tudor inh 56µM
N#Cc1c(NC(=O)Cn2nc(C(F)(F)F)c3c2CCCC3)sc2c1CCC2	HP1b binding inh 32µM, G9a block 2.8µM, JMJD2A Tudor inh inconclusive, BAZ2B block 79µM
